Consider eleven compounds from PubChem BioAssay (EPA / NIEHS).

Test [1] can be described thus: ATG_TAL_CIS: Attagene CIS-FACTORIAL HepG2 Assay for human TAL Basal Promoter (AID 2282966).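 Further: background control endpoint measuring basal TAL promoter reporter mRNA not a specific factor.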 The conditions noted are these: HepG2 Attagene cis-factorial TAL promoter reporter; actives raise or lower the signal. An outline of the steps:
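After 24 hours of chemical exposure, transfected HepG2 cells yielded RNA that was converted to 6-FAM-labelled, HpaI-digested reporter fragments for capillary electrophoresis. Values derive from bidirectional fitting against DMSO controls.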

Test [2] is described as follows: ATG_TGFb_CIS: Attagene CIS-FACTORIAL HepG2 Assay for human Transforming Growth Factor (TGF) (AID 2282967). The following applies: HepG2 Attagene CIS TGFb reporter, mRNA transcription; actives raise or lower the signal. In short, it runs like this:
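HepG2 cells transiently transfected with cis-promoter-driven multiple reporter units measure endogenous TF activity; reporter mRNA quantified at 24 h by RT-PCR, FAM labeling, HpaI digestion and capillary electrophoresis. Bidirectional fit vs DMSO.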

The nature of test [3]: ATG_VDRE_CIS: Attagene CIS-FACTORIAL HepG2 Assay for human Vitamin D Receptor Element (VDRE) (AID 2282968). The conditions noted are these: HepG2 VDRE cis-reporter transcription, actives raise or lower the signal. An outline of the steps: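 Readout is VDRE-driven reporter mRNA reflecting endogenous factor activity in human HepG2 cells, sampled 24 h post-dose. Quantification used labelled RT-PCR products separated by capillary electrophoresis; bidirectional analysis relative to DMSO.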

Test [4] has as its target X-box-binding protein 1 (Homo sapiens) (UniProt P17861). As to the kind of experiment: ATG_Xbp1_CIS: Attagene CIS-FACTORIAL HepG2 Assay for human X-box Binding Protein 1 (XBP1) (AID 2282972). The conditions noted are these: HepG2 XBP1 cis-element reporter, Attagene multiplex; actives raise or lower the signal. An outline of the steps:
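Read-out: fluorescent reporter mRNA fragments resolved by capillary electrophoresis after RT-PCR. Human HepG2 liver cells carried transfected cis-promoter reporter units and were exposed to chemicals for 24 hours. Gain or loss of signal fitted relative to DMSO baseline.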

The nature of test [5]: ATG_GAL4_TRANS: Attagene TRANS-FACTORIAL HepG2 Assay for GAL4 (Internal Marker) (AID 2282976; active means hit-call score of the fitted dose curve at least 0.9, where 1 is the maximum). The following applies: HepG2 Attagene TRANS GAL4 internal marker reporter. An outline of the steps:
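First, HepG2 cells were transfected with reporter units under GAL4-UAS control. Next, they were treated with chemical for 24 h. Finally, RNA was reverse-transcribed, PCR-amplified, FAM-labelled and resolved by capillary electrophoresis, with induction scored against DMSO.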

For test [6], the target named is Glucocorticoid receptor (Homo sapiens) (UniProt P04150). As to the kind of experiment: ATG_GR_TRANS: Attagene TRANS-FACTORIAL HepG2 Assay for human Glucocorticoid Receptor (GR) (AID 2282978; active means hit-call score of the fitted dose curve at least 0.9, where 1 is the maximum;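 further: activators score as hits since higher reporter transcript over DMSO is fitted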). The following applies: HepG2 Attagene TRANS GR reporter, mRNA transcription. In short, it runs like this: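 HepG2 cells transiently transfected with GAL4-UAS reporter units and exogenous GR-Gal4 chimera, dosed 24 h. Reporter mRNA by RT-PCR, FAM labeling, HpaI digest and capillary electrophoresis; gain-of-signal fit versus DMSO.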
Sequence of Glucocorticoid receptor (Homo sapiens) (P04150 whole entry, looked up, the tested form may be a part): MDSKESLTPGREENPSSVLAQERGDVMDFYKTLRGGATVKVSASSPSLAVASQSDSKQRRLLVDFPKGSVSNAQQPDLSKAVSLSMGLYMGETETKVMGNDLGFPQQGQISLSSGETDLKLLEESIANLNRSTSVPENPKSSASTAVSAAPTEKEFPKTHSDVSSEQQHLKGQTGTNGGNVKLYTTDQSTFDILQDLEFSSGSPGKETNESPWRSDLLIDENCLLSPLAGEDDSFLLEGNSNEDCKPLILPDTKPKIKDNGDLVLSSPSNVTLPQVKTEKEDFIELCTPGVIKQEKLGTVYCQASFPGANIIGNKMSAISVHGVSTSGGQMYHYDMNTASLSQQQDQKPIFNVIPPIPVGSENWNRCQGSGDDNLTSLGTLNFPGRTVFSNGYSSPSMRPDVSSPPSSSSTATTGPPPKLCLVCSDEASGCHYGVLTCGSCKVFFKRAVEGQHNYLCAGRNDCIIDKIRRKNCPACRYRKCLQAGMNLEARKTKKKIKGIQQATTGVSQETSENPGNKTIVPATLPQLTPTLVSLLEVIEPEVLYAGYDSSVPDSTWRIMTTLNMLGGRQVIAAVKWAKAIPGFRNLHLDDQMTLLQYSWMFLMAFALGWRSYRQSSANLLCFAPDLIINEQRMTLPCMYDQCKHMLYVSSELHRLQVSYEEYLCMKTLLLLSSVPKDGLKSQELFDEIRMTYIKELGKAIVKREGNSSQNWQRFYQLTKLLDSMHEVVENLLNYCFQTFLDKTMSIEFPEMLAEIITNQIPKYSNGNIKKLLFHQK

The target in test [7] is Bile acid receptor (Homo sapiens) (UniProt Q96RI1). The experiment in a line: ATG_FXR_TRANS: Attagene TRANS-FACTORIAL HepG2 Assay for Farnesoid X Receptor (FXR) (AID 2282979; active means hit-call score of the fitted dose curve at least 0.9, where 1 is the maximum;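 further: hits raise reporter mRNA above DMSO so AC50 marks FXR activation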). The following applies: HepG2 Attagene TRANS FXR-GAL4 reporter transcription. In short, it runs like this: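 Transient transfection of HepG2 with multiplexed GAL4-UAS reporter units; exogenous FXR-GAL4 chimera. Dose 24 h → TriZol RNA → oligo(dT) RT → PCR, 6-FAM primer extension, HpaI cut → CE. Gain vs DMSO.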
Sequence of Bile acid receptor (Homo sapiens) (Q96RI1 whole entry, looked up, the tested form may be a part): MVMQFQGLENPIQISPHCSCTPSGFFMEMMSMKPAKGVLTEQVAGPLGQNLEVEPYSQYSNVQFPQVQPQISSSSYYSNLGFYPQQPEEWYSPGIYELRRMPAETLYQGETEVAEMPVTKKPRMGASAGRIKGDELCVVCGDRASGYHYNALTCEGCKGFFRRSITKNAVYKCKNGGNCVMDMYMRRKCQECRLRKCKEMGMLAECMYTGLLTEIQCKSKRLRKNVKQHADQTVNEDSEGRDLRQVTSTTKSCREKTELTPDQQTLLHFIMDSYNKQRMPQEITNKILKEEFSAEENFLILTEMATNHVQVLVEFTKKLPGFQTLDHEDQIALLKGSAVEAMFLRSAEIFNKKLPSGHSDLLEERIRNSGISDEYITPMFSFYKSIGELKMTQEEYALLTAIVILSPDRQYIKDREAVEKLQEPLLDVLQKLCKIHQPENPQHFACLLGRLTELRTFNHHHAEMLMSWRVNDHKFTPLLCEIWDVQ

Test [8] concerns the target Oxysterols receptor LXR-beta (Homo sapiens) (UniProt P55055). The experiment in a line: ATG_LXRb_TRANS: Attagene TRANS-FACTORIAL HepG2 Assay for human Liver X Receptor beta (LXRb) (AID 2282981; active means hit-call score of the fitted dose curve at least 0.9, where 1 is the maximum). The following applies: HepG2 Attagene TRANS GAL4-LXRb reporter, mRNA. An outline of the steps: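 After 24 h chemical treatment of transfected HepG2 cells carrying exogenous NR-Gal4 chimeras, reporter mRNA was quantified by fluorescent RT-PCR and capillary electrophoresis; activity taken as increase over DMSO controls.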

For test [9], the target named is Hepatocyte nuclear factor 4-alpha (Homo sapiens) (UniProt P41235). As to the kind of experiment: ATG_HNF4a_TRANS: Attagene TRANS-FACTORIAL HepG2 Assay for human Hepatocyte Nuclear Factor 4 alpha (HNF4a) (AID 2282982; active means hit-call score of the fitted dose curve at least 0.9, where 1 is the maximum). The conditions noted are these: HepG2 HNF4a transactivation reporter, mRNA readout. In short, it runs like this:
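Activity of an exogenous HNF4a–Gal4 fusion scored as induced GAL4-UAS reporter transcripts after 24 h chemical exposure of transfected human HepG2 cells. Read-out via RT-PCR with 6-FAM labelling and capillary electrophoresis; rise over DMSO baseline.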

The nature of test [10]: ATG_M_06_TRANS: Attagene TRANS-FACTORIAL HepG2 Assay for M06 Transcription Factor (Internal Marker) (AID 2282983; active means hit-call score of the fitted dose curve at least 0.9, where 1 is the maximum;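 further: reporter transcript level by RT-PCR then capillary electrophoresis fluorescence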). The following applies: HepG2 Attagene TRANS M06 internal marker reporter. An outline of the steps:
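Background control endpoint: reporter mRNA from transiently transfected HepG2 after 24 h dosing, detected by RT-PCR with capillary electrophoresis fluorescence. Analysed for gain versus DMSO.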

Test [11] is described as follows: ATG_M_32_TRANS: Attagene TRANS-FACTORIAL HepG2 Assay for M32 Transcription Factor (Internal Marker) (AID 2282984; active means hit-call score of the fitted dose curve at least 0.9, where 1 is the maximum;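 further: transcript level of a background control reporter unit measured by RT-PCR and capillary electrophoresis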). The following applies: HepG2 Attagene TRANS M32 internal marker reporter. An outline of the steps: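 Internal background reporter in transfected HepG2: after 24 h chemical exposure, RNA reverse-transcribed, reporter cDNA amplified, fluorescently labelled and HpaI-cut, then sized by capillary electrophoresis. Gain of signal fitted against DMSO control.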

For test [12], the target named is Nuclear receptor subfamily 4 group A member 2 (Homo sapiens) (UniProt P43354). The experiment in a line: ATG_NURR1_TRANS: Attagene TRANS-FACTORIAL HepG2 Assay for human Nuclear Receptor Related Protein 1 (NURR1) (AID 2282985; active means hit-call score of the fitted dose curve at least 0.9, where 1 is the maximum). The conditions noted are these: HepG2 Attagene TRANS reporter, mRNA readout. In short, it runs like this: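 Reporter transcript induction, measured by RT-PCR with fluorescent labelling, HpaI digestion and capillary electrophoresis, after 24 hr dosing of human HepG2 cells transiently expressing an exogenous NR-Gal4 fusion with GAL4-UAS-driven reporters; DMSO as baseline.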
Sequence of Nuclear receptor subfamily 4 group A member 2 (Homo sapiens) (P43354 whole entry, looked up, the tested form may be a part): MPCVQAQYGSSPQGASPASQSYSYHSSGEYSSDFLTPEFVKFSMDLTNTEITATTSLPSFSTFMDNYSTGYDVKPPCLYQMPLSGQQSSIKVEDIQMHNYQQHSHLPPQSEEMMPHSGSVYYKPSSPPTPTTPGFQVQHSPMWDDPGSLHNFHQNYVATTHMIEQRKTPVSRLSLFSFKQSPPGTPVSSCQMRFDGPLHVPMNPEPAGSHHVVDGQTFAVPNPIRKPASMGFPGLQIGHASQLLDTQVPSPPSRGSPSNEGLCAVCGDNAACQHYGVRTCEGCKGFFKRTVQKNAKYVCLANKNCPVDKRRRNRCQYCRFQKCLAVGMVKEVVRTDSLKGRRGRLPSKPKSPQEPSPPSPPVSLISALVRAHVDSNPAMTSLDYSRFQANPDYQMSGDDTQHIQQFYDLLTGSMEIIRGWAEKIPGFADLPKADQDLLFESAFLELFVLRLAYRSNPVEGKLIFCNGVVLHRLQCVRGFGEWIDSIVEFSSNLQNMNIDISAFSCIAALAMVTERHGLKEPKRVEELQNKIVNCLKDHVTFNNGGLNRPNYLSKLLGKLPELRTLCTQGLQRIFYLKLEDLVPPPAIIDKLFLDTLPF

In test [13] the target is Transcriptional activator Myb (Homo sapiens) (UniProt P10242). The experiment in a line: ATG_Myb_CIS: Attagene CIS-FACTORIAL HepG2 Assay for human Myeloblastosis (Myb) Proto-Oncogene Transcription Factor (AID 2282986). The following applies: HepG2 Attagene CIS-FACTORIAL Myb reporter transcription; actives raise or lower the signal. An outline of the steps:
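Transiently transfected HepG2 cells carrying a multiplexed cis-promoter reporter set report endogenous Myb activity after 24 h compound exposure. Reporter mRNA is read by RT-PCR with capillary electrophoresis of fluorescent products, fitted bidirectionally against DMSO.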

Test [14] has as its target Nuclear respiratory factor 1 (Homo sapiens) (UniProt Q16656). The experiment in a line: ATG_NRF1_CIS: Attagene CIS-FACTORIAL HepG2 Assay for human Nuclear Respiratory Factor 1 (NRF1) Orphan Gene (AID 2282987). The conditions noted are these: HepG2 NRF1 cis-element reporter, Attagene multiplex; actives raise or lower the signal. An outline of the steps:
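HepG2 cells transiently transfected with multiple cis-regulated reporter units, exposed 24 h. Reporter mRNAs measured by RT-PCR, fluorescent labelling, HpaI digestion and capillary electrophoresis; bidirectional fitting against DMSO.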

Test [15] can be described thus: ATG_M_19_TRANS: Attagene TRANS-FACTORIAL HepG2 Assay for M19 Transcription Factor (Internal Marker) (AID 2282974; active means hit-call score of the fitted dose curve at least 0.9, where 1 is the maximum). The following applies: HepG2 Attagene TRANS-FACTORIAL M19 internal marker reporter. In short, it runs like this:
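HepG2 transiently transfected with GAL4-UAS multiplex reporter constructs, exposed 24 h; reporter RNA quantified by RT-PCR, 6-FAM labeling, HpaI digestion and capillary electrophoresis; internal background marker fitted upward versus DMSO.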

For test [16], the target named is Oxysterols receptor LXR-alpha (Homo sapiens) (UniProt Q13133). As to the kind of experiment: ATG_LXRa_TRANS: Attagene TRANS-FACTORIAL HepG2 Assay for human Liver X Receptor alpha (LXRa) (AID 2282980; active means hit-call score of the fitted dose curve at least 0.9, where 1 is the maximum). The conditions noted are these: HepG2 Attagene TRANS reporter, LXRa transactivation. An outline of the steps:
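Transfect HepG2 with GAL4-UAS multiplex reporter constructs (TRANS format, chimeric receptor-GAL4); treat 24 h; extract RNA, reverse-transcribe, PCR-amplify, FAM-label, HpaI-digest; resolve fragments by capillary electrophoresis. Upward response vs DMSO.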

Records with an inconclusive call do not appear. Active and inactive are the calls of the source. How the source made its calls, unless noted: active means hit-call score of the fitted dose curve at least 0.9, where 1 is the maximum; inactive means score below 0.9.

Sequence of Oxysterols receptor LXR-alpha (Homo sapiens) (Q13133 whole entry, looked up, the tested form may be a part): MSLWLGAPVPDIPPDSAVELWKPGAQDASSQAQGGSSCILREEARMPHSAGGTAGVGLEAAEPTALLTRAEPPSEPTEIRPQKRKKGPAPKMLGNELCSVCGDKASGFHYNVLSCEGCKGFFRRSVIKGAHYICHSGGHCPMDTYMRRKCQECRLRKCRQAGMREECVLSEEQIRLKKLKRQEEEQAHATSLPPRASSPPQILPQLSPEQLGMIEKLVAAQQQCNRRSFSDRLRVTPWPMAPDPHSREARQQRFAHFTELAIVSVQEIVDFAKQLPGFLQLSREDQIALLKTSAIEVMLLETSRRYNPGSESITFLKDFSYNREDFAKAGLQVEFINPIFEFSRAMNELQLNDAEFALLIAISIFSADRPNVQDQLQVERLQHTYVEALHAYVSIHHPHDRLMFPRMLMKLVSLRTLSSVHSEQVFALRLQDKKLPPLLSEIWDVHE
Sequence of Nuclear respiratory factor 1 (Homo sapiens) (Q16656 whole entry, looked up): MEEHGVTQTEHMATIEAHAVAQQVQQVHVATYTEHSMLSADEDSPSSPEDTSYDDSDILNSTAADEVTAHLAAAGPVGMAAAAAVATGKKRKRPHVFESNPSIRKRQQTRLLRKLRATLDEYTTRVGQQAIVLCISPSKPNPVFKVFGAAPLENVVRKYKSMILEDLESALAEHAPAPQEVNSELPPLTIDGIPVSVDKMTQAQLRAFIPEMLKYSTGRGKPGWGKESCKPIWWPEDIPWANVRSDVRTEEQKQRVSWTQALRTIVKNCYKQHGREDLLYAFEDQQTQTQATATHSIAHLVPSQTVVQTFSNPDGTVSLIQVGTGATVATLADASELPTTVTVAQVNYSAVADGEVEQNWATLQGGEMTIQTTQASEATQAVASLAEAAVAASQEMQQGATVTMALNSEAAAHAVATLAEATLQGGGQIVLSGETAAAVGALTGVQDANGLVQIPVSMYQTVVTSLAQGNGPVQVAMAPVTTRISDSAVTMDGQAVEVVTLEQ
Sequence of X-box-binding protein 1 (Homo sapiens) (P17861 whole entry, looked up, the tested form may be a part): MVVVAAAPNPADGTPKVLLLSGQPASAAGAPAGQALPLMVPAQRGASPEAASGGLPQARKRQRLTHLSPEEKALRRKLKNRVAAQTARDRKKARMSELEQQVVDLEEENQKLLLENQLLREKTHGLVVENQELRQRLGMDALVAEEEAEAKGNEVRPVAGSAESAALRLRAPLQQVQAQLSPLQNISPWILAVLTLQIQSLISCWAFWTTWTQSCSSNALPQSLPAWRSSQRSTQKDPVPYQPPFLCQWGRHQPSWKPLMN
Sequence of Hepatocyte nuclear factor 4-alpha (Homo sapiens) (P41235 whole entry, looked up, the tested form may be a part): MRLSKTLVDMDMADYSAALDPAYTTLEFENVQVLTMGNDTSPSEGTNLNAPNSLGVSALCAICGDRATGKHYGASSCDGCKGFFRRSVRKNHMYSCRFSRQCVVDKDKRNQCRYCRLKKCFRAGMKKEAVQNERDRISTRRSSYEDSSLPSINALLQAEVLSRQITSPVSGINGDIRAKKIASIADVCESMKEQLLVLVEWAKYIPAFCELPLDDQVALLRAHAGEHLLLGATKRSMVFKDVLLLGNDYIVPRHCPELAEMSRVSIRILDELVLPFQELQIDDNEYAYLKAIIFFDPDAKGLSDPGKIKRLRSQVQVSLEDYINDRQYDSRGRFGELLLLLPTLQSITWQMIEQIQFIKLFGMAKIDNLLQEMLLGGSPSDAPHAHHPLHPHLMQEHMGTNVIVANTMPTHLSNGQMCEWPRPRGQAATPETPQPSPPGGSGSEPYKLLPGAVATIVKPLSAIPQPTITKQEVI
Sequence of Oxysterols receptor LXR-beta (Homo sapiens) (P55055 whole entry, looked up, the tested form may be a part): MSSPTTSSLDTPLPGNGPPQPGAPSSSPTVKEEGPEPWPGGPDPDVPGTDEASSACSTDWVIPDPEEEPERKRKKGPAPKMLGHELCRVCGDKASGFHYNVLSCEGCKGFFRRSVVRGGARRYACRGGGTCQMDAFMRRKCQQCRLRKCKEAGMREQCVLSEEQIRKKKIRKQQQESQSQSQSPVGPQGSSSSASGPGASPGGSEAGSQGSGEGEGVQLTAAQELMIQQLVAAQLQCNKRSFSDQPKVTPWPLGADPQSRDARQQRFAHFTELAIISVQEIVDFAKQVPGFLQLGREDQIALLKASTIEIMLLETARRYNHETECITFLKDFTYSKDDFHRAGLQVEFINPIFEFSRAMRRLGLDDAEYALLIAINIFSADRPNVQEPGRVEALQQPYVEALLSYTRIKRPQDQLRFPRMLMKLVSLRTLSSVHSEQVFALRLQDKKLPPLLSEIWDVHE
Sequence of Transcriptional activator Myb (Homo sapiens) (P10242 whole entry, looked up): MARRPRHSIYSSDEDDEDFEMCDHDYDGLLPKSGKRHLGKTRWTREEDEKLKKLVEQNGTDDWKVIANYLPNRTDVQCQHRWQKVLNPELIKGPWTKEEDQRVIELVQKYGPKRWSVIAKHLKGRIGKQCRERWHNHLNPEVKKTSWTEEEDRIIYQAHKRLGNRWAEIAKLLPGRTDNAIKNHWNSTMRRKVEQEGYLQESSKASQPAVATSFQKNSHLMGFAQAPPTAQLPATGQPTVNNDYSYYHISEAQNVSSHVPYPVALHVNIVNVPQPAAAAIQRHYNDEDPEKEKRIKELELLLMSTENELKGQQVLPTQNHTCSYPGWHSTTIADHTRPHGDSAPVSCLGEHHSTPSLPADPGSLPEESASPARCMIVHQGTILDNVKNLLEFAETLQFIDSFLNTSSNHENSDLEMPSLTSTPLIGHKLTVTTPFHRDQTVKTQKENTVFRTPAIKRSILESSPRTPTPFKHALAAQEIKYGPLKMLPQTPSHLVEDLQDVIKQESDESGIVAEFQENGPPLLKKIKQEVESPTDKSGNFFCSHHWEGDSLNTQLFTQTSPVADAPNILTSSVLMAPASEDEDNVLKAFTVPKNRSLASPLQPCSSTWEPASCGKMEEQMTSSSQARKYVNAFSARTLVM

As a reminder, the AC50 is the midpoint of the concentration-response curve, whichever way the signal moves. On to `O=C(Nc1ccc2c(c1)Cc1ccccc1-2)C(F)(F)F`, for which the compound was called inactive in [1], in test [2], in test [4], in test [5], in test [6] and in [7]. Also, the outcome in test [8], in [9], in test [10], in test [11], in test [12] and in test [13] was inactive. In test [14], the result was inactive. Also, in test [3], the AC50 was 30.5 µM (active).
As for `CC(C)Nc1nc(N)nc(Cl)n1`, the compound was classed as inactive in test [1], in test [2], in test [3], in [4], in test [15] and in [6]. Further, the call in [9], in [10], in test [12], in [13] and in test [14] was inactive.
With `OCCOCCN1CCN(C2=Nc3ccccc3Sc3ccccc32)CC1`, the outcome in test [1], in test [2], in test [4], in [5], in [7] and in [16] was inactive. Also, the result in test [10], in test [11], in test [12] and in test [14] was inactive. In test [3], the AC50 is 19.5 µM (active).
`O=C1NC2NC(=O)NC2N1` (stereo not given): the outcome in [1], in test [2], in test [3], in test [4], in test [15] and in [5] was inactive. The call in [8], in test [9], in test [10], in [12], in test [13] and in test [14] was inactive.
For the compound `c1ccc(Oc2ccccc2)cc1`, the call in test [1], in test [2], in test [3], in [4], in test [15] and in test [6] was inactive. Moreover, the result in test [8], in test [9], in test [11], in [12], in test [13] and in [14] was inactive.
Regarding `Cc1ccc(S(N)(=O)=O)cc1`, the result in test [1], in test [2], in test [3], in [4], in test [5] and in test [6] was inactive. Besides, the compound was called inactive in [7], in test [16], in [9], in [10], in [11] and in [13]. Further, the compound was called inactive in test [14].
With `C=CCOC(=O)CCCCCC`, the call in test [1], in test [3], in [4], in test [15], in test [6] and in test [9] was inactive. Besides, the result in test [10], in test [11], in [12], in test [13] and in test [14] was inactive. The AC50 in test [2] was 0.0799 µM (active).
Take `COC(CC(C)CCCC(C)(C)O)OC` (stereo not given): the compound was called inactive in test [1], in [2], in [3], in test [4], in [15] and in [5]. Moreover, the compound was classed as inactive in test [9], in test [13] and in test [14].
For `C=COCCOCCOC=C`, the compound was classed as inactive in [1], in test [2], in test [3], in test [4], in [5] and in [7]. For the same compound, the result in [9], in [11], in test [12] and in test [14] was inactive.
Turning to `CC(C)CCOC(=O)c1ccccc1`, the result in test [1], in test [2], in test [3], in test [4], in test [15] and in test [5] was inactive. Besides, the call in test [11], in test [13] and in [14] was inactive.
For the compound `CC(=O)C(C)O` (stereo not given), the result in test [1], in test [2], in test [3], in test [4], in test [5] and in test [16] was inactive. The outcome in test [8], in test [9], in [10], in test [12], in test [13] and in test [14] was inactive.
